Data: PubChem BioAssay (NCI)
This is part of a sample that, as a whole, favours compounds with a hit. Of some 83,000 tested, about 20% had one in any assay.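 Activity criterion: percent growth below 10, measured after cells in 96-well plates were exposed to a single compound concentration for 48 hours.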 Activity calls are given as the source filed them.

Legend:
Assay in all cases: NCI-60 one-dose screen, 48 h (100 = growth as untreated, 0 = no growth, -100 = all killed)
Conditions in all cases: 10 µM
K-562 leukemia = test system: K-562 leukemia
MDA-MB-231 breast = test system: MDA-MB-231 breast
RXF 393 renal = test system: RXF 393 renal
SF-268 CNS = test system: SF-268 CNS
SF-295 CNS = test system: SF-295 CNS
SF-539 CNS = test system: SF-539 CNS
UACC-257 melanoma = test system: UACC-257 melanoma
M14 melanoma = test system: M14 melanoma
HCT-15 colon = test system: HCT-15 colon
HT29 colon = test system: HT29 colon
SNB-75 CNS = test system: SNB-75 CNS
SNB-19 CNS = test system: SNB-19 CNS
U251 CNS = test system: U251 CNS
PC-3 prostate = test system: PC-3 prostate
SK-MEL-5 melanoma = test system: SK-MEL-5 melanoma
UACC-62 melanoma = test system: UACC-62 melanoma
LOX IMVI melanoma = test system: LOX IMVI melanoma
SK-MEL-28 melanoma = test system: SK-MEL-28 melanoma
SK-MEL-2 melanoma = test system: SK-MEL-2 melanoma

Measured: growth

CCN1CCC2(CC1)OC(c1ccccc1)C(c1ccccc1)O2 (stereo unspecified)
inactive: K-562 leukemia 88.2% | MDA-MB-231 breast 122% | RXF 393 renal 109% | SF-268 CNS 108% | SF-295 CNS 111% | SF-539 CNS 116% | UACC-257 melanoma 116% | M14 melanoma 112% | HCT-15 colon 106% | HT29 colon 96% | SNB-75 CNS 88.2% | SNB-19 CNS 112% | U251 CNS 109% | PC-3 prostate 89.1% | SK-MEL-5 melanoma 105% | UACC-62 melanoma 115% | LOX IMVI melanoma 90.8% | SK-MEL-28 melanoma 107% | SK-MEL-2 melanoma 105%

O=C(/C(=C/c1ccccc1)CN1CCCCC1)c1ccccc1
active: K-562 leukemia 2.9% | MDA-MB-231 breast -24.8% | RXF 393 renal -77.6% | SF-268 CNS -9.79% | SF-539 CNS -43.4% | UACC-257 melanoma -0.832% | M14 melanoma -48.4% | HCT-15 colon -40.6% | HT29 colon -30.6% | U251 CNS -22.7% | PC-3 prostate -9.65% | SK-MEL-5 melanoma -86% | UACC-62 melanoma -67% | LOX IMVI melanoma -75.1% | SK-MEL-28 melanoma -63% | SK-MEL-2 melanoma -67%
inactive: SF-295 CNS 38.6% | SNB-75 CNS 30.6% | SNB-19 CNS 45.9%

NC(=O)SCC(=O)Nc1ccc(S(N)(=O)=O)cc1
inactive: K-562 leukemia 108% | MDA-MB-231 breast 106% | RXF 393 renal 99% | SF-268 CNS 106% | SF-295 CNS 107% | SF-539 CNS 100% | UACC-257 melanoma 101% | M14 melanoma 105% | HCT-15 colon 109% | HT29 colon 107% | SNB-75 CNS 96.3% | SNB-19 CNS 104% | U251 CNS 104% | PC-3 prostate 100% | SK-MEL-5 melanoma 102% | UACC-62 melanoma 89% | LOX IMVI melanoma 97% | SK-MEL-28 melanoma 113% | SK-MEL-2 melanoma 111%

CN1c2ccccc2[C@]2(Cc3ccccc3)Cc3ccccc3N[C@H]12
inactive: K-562 leukemia 92.1% | MDA-MB-231 breast 97.5% | RXF 393 renal 112% | SF-268 CNS 112% | SF-295 CNS 104% | SF-539 CNS 105% | UACC-257 melanoma 111% | M14 melanoma 104% | HCT-15 colon 96.3% | HT29 colon 86.9% | SNB-75 CNS 89.6% | SNB-19 CNS 104% | U251 CNS 106% | PC-3 prostate 100% | SK-MEL-5 melanoma 108% | UACC-62 melanoma 87.5% | LOX IMVI melanoma 104% | SK-MEL-28 melanoma 99.7% | SK-MEL-2 melanoma 95%
